In the library only some 10% were active in any assay of this set; here they are far more common.
NIH3T3 tox: kills NIH 3T3 cells | 4.3% of 94,000 active | NIH 3T3 viability, CellTiter-Glo ATP luminescence, 48-72 h | Potency, µM (doses to about 96.7 µM), for the others: at the top dose activity change, negative = cytotoxicity, actives largely listed as inhibitors; note: nearly all actives have a fitted effect of over 55% in size
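Cytotoxicity was measured by CellTiter-Glo ATP luminescence after 48 or 72 h compound exposure at 37 °C. Mouse NIH 3T3 fibroblasts were seeded at 400 cells/well and dosed by 23 nL pin transfer.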
HEK cytotox: cytotoxic compounds in HEK 293 cells. HEK 293 viability, ATP luminescence (CellTiter-Glo), 48-72 h. Potency, µM (series often up to 115 µM), inactives show at the highest dose activity change, negative = cytotoxicity, hits mostly inhibitors. 6.6% of 94,000 active; note: nearly all actives have a fitted effect of over 60% in size
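250 HEK 293 cells/well; compound by pintool; incubated 48 or 72 hr at 37 degree Celsius; CellTiter-Glo added, 10 min RT, luminescence imaged.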
FLuc inh: blocks purified firefly luciferase enzyme activity. Potency, µM (top dose mostly 115 µM), hits mostly inhibitors. AID 1347043. P08659. 2.5% of 76,000 active. purified P. pyralis luciferase, luminescence, biochemical; note: nearly all actives have a fitted effect of over 65% in size
Target sequence (P08659 whole entry, looked up): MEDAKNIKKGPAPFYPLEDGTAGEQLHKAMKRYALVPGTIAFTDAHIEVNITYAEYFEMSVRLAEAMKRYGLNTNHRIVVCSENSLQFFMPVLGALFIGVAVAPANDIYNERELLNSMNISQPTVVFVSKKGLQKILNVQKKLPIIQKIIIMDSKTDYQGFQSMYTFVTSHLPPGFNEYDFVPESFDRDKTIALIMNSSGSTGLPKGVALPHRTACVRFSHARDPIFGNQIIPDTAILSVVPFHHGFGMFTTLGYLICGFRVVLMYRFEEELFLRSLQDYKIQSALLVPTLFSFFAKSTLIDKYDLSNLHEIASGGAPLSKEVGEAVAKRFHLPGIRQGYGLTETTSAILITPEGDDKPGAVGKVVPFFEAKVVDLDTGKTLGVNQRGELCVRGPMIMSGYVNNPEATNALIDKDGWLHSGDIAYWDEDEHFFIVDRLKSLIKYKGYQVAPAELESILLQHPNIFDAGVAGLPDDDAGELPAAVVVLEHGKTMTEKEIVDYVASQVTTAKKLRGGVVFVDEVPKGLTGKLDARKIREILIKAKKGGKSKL
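FLuc 10nM, D-luciferin 10uM, ATP 10uM, Mg acetate 10mM, Tris acetate pH 7.5, Tween/BSA; cpd qHTS; enzyme added last; CCD luminescence.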
GPT2 inh: inhibitors of human GPT2 alanine aminotransferase | Recombinant GPT2, coupled pyruvate oxidase/HRP Amplex Red fluorescence | 0.25% of 100,000 active | Potency, µM (top dose mostly 57.7 µM), without a hit: top-dose activity change, negative = inhibition, most hits filed as inhibitors; note: nearly all actives have a fitted effect of over 60% in size
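Fluorescence of coupled pyruvate oxidase/HRP/Amplex Red system (50uM Amplex, 30 min, dark) reports pyruvate formed by GPT2. Enzyme reaction: 10ng/uL GPT2, 2mM L-alanine, 250uM a-KG, 30 min room temperature, pH 7.5; 50uM AOA control.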
NPR1 antag: human Npr1 receptor antagonism | P16066 | HEK293 hNpr1 GloSensor cGMP, ANP-stimulated luminescence | Potency, µM (highest dose often 46.3 µM), for the others: at the top dose activity change, negative = inhibition, most hits filed as inhibitors | 1.6% of 76,000 active | AID 1347048; calls by dose curve; note: nearly all actives have a fitted effect of over 60% in size
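HEK293 cells stably expressing human Npr1 and cGMP GloSensor pGS-40F, loaded 2 h with 2% GloSensor reagent, given compound 30 min at room temperature. Luminescence read before and 20 min after 0.1 nM hNppA.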
* marks the source's active call; other numbers are inactive results; i = inactive; u = inconclusive; x = not tested or not shown; [ ] = another dose, or the depositor's remark. Unless noted, calls come from the whole dose curve; as a rule, active = well fitted curve in the direction sought with a large enough effect; inconclusive = small, poorly fitted or top-dose-only effect, or another doubt; inactive = no such curve, though single readings can be large; an effect the other way counts as inactive or inconclusive. % is set by controls: 0 for no effect and ±100 for the full control effect; potency is the fitted concentration of half-maximal effect.

SMILES | NIH3T3 tox | HEK cytotox | FLuc inh | GPT2 inh | NPR1 antag
O=C(Nc1cccc2ccccc12)O[C@@H]1CO[C@H]2[C@@H]1OC[C@@H]2NC(=O)c1ccco1 | -14.5%[138 µM] | -18.7%[172 µM] | i | -4.7%[88.5 µM] | -5.5%[70.6 µM]
CC(=O)N1CCC(Oc2ccccc2-c2nc(-c3ccccc3)no2)C1 (stereo unspecified) | u | u | i | i | 12.0%
COc1ccc(C(=O)N[C@@H]2CN(C(=O)NC(C)C)CCC[C@H]2O)cc1 | -1.9%[174 µM] | -21.9%[172 µM] | i | 2.0%[88.5 µM] | -4.3%[70.6 µM]
COc1ccc(Nc2ccnc(N3CCC(C(=O)N4CCC(c5ccccc5)CC4)CC3)n2)cc1 | 20µM* | 12.6µM* | x | i | x
COc1ccc(C(=O)N[C@@H]2C=C[C@@H](c3c(C)nn(Cc4ccccc4)c3C)C2)cc1 | u | u | u | -5.7%[88.5 µM] | -2.9%[70.6 µM]
CN1CCN(c2cc(=O)c3ccnc(Nc4ccc(F)c(Cl)c4)c3o2)CC1 | 100µM* | u | i | i | 1.9%[70.6 µM]
CCc1cccc(NC(=O)CC2CCCN(c3cnn(CC4CC4)c(=O)c3)C2)c1 (stereo unspecified) | 39.8µM* | u | i | i | -11.1%
COc1ccc(CC(=O)NC2CCCN(Cc3ccc(-c4cccc(OC)c4)cc3)C2)cc1 (stereo unspecified) | 35.5µM* | 25.1µM* | x | x | x
COCCn1c(=O)n([C@H]2CCCN(C(=O)NCCc3ccccc3)C2)c2ncccc21 | -3.5% | 3.3% | i | i | 4.7%
NC(=O)Cc1c[nH]c2ncc(-c3cccc(F)c3)cc12 | 89.1µM* | -12.7%[230 µM] | i | -11.2%[88.5 µM] | -2.0%[70.6 µM]
Cc1cc(C)c(CNC(=O)c2nc(-c3cccc(O)c3)cc3[nH]ccc23)c(=O)[nH]1 | 50.1µM* | 79.4µM* | u | -5.7%[88.5 µM] | 3.1%[70.6 µM]
CN(C)c1ccc(-c2ccnc(N[C@H]3CO[C@H]4[C@@H]3OC[C@H]4OC(=O)Nc3cccc(C(F)(F)F)c3)n2)cc1 | u | 31.6µM* | i | -16.5% | -15.1%
CC(C)(C)c1ccc(-c2noc(CNC(=O)CN3C(=O)CNC3=O)n2)cc1 | -5.7% | -0.8% | 17.8µM* | -2.7%[11.5 µM] | -2.7%
CC(NC(=O)C1CCN(C(=O)c2ncn3c2COC(c2ccc(Cl)cc2)C3)CC1)c1ccccc1 (stereo unspecified) | i | 1.6% | i | i | 4.4%
O=C(C[C@@H]1CCNC[C@@H]1Cc1cc(COc2ccccc2)on1)N1CCN(c2ccc(F)cc2)CC1 | 25.1µM* | 22.4µM* | i | -8.7% | -15.9%
CCOC(=O)C1(Cc2ccc(F)cc2)CCCNC1 (stereo unspecified) | -19.3% | -9.6% | i | i | 3.7%
Cc1nnc(-c2cc(-c3cccc(O)c3)ccn2)n1CCc1ccccc1 | 100µM* | u | i | u | -14.3%[70.6 µM]
CC(C)c1ccc(CC(=O)N2CCCc3ncc(C(=O)NCCc4c[nH]c5ccccc45)cc32)cc1 | 11.2µM* | 25.1µM* | i | -24.7% | -4.9%
O=C(OCc1ccccc1)N1CCOCC12CCN(Cc1ccccc1)CC2 | u | 25.1µM* | i | i | -14.5%[70.6 µM]
COc1cccc(-c2cn3cc(C(=O)NCC4CC4)nc3s2)c1 | u | 70.8µM* | x | i | x
CC(C)CCN1CCn2c(nn(-c3cccc(Cl)c3)c2=O)C1 | u | u | x | -10.6% | x
CN1CCC(N[C@H]2C[C@@H](Cc3cc(-c4ccc(F)cc4)on3)C2(C)C)CC1 | 7.08µM* | 8.91µM* | 63.1µM* | 3.6%[88.5 µM] | u
Cc1nnc(-c2cc(-c3cccc(F)c3)ccn2)n1CCN1CCOCC1 | 22.4µM* | u | i | 2.4%[88.5 µM] | -1.0%[70.6 µM]
CSCCC(=O)N[C@H]1CN(c2cc(C3CC3)ncn2)C[C@@H]1C1CC1 | -4.0% | 4.1% | u | 0.8% | 5.6%
O=C1NCCCCCCN(C(=O)Nc2ccccc2)[C@H]2C[C@H](C(=O)N3CCc4ccccc4C3)C[C@@H]12 | -19.6% | -0.6% | i | i | 2.6%
SMILES | NIH3T3 tox | HEK cytotox | FLuc inh | GPT2 inh | NPR1 antag
O=C(Cn1nc2c(cc1=O)CCCCC2)NCCn1c(=O)c(=O)[nH]c2ccccc21 | i | 3.1% | i | u | 0.4%
COc1cccc(CC(=O)N2CCC3(CC2)CC(Cc2nc(-c4cccnc4)no2)CCO3)c1 (stereo unspecified) | -20.8% | u | i | i | u
CNC(=O)c1cccc(-c2ccccc2COc2ccc(CCOC)cc2)n1 | -13.0% | u | 10µM* | u | -23.0%
Cc1noc(C)c1-c1cc2c(cc(C)n2CCN(C)C)c(-c2ccccc2)n1 | 22.4µM* | u | i | -3.5%[88.5 µM] | 0.5%[70.6 µM]
CC(C)(C)C(=O)NC1CCN(c2nc3ncccc3o2)C1 (stereo unspecified) | -20.5%[138 µM] | -4.5%[172 µM] | x | i | x
O=c1cc(N2CCOCC2)oc2c(NCc3ccc(F)cc3)nccc12 | 25.1µM* | u | i | -23.9%[88.5 µM] | 3.9%[70.6 µM]
Cc1ccc(-n2c(C3CCN(C(=O)COc4ccc(F)cc4)CC3)n[nH]c2=O)cc1 | u | 6.1% | i | i | 0.0%
CCN1C(=O)CCN(Cc2cn(C)c3ccc(OC)cc23)CC12CCOCC2 | 31.6µM* | u | i | -5.5% | 2.3%
Cc1oc(C(O)c2ccccc2F)nc1C(=O)Nc1ccc(C(N)=O)cc1 (stereo unspecified) | u | u | i | -1.6%[88.5 µM] | u
O=C(Nc1nccs1)C1c2ccccc2C(=O)N(Cc2ccccc2)C12CCCC2 (stereo unspecified) | 0.6% | u | i | i | 0.5%
CC(C)OCCCNC(=O)Cn1nc2c(cc1=O)CCCC2 | 1.1% | -9.6% | i | i | 4.9%
CN1CCN(CCc2noc(C3CCCCCN3C)n2)CC1 (stereo unspecified) | i | i | i | i | 3.3%
CCNc1ccnc(NC2CCCc3c2cnn3-c2ccc(C)c(C)c2)n1 (stereo unspecified) | 28.2µM* | 39.8µM* | u | -42.5% | 2.8%
COc1cc(NC(=O)CC2CCOCC2)cc(OC)c1 | -16.3% | -1.6% | i | -8.8% | -8.7%
COc1ccc(-c2nn(-c3ccccc3C)c(OC(C)=O)c2-c2ccc(NC(C)=O)cc2)cc1OC | -21.0% | u | i | i | -3.1%
COc1ccc(-c2noc(CC3CCN(C(=O)C4CC4)CC3)n2)cc1 | u | u | i | -4.3% | u
O=C(N[C@H]1CCN2C(=O)c3cc(Br)ccc3NC(=O)[C@@H]2C1)c1ccco1 | 89.1µM* | u | i | -4.6%[88.5 µM] | 2.4%[70.6 µM]
Cc1cc(-c2nccc3c(=O)cc(N4CCOCC4)oc23)ccn1 | 31.6µM* | -21.4%[172 µM] | i | 2.7%[88.5 µM] | 4.6%[70.6 µM]
O=C(Cn1nc2n(c1=O)CCCC2)Nc1ccc2c(c1)OCCO2 | i | 12.7% | 20µM* | i | -18.5%
c1ccc(CCCN2CC[C@H](c3nc4ccccc4s3)C2)cc1 | 89.1µM* | 100µM* | u | -16.6%[88.5 µM] | -19.5%[70.6 µM]
CN1CCC(Cn2ccc3c(N4CCOCC4)nc(-c4cccc(N[S+](C)(=O)[O-])c4)cc32)CC1 | u | u | i | i | 0.2%
CN1C(=O)C(CC(=O)NCc2nnnn2-c2ccccc2)N(C)C1=O (stereo unspecified) | i | -0.7% | i | i | 0.0%
O=C(CCC1CCCN(S(=O)(=O)c2cccc(F)c2)C1)N1CCc2ccccc2C1 (stereo unspecified) | u | u | i | -12.0% | -11.7%

Screening data: PubChem, National Center for Advancing Translational Sciences (NCATS)
